Data reported in PubChem BioAssay (NCATS).
Records with an inconclusive call do not appear. Calls of active or inactive are those of the source. The call rests on the fitted dose curve; in most records, active means well fitted cell-killing curve with a large enough effect; inconclusive means small, poorly fitted or top-dose-only effect, or effect the other way; inactive means flat fitted curve, though single readings scatter. Where a SMILES comes first, the peptide text is derived from it.

Columns and labels:
Experiment in all cases: Primary qHTS to identify gynecologic anti-cancer compounds using libraries of approved drugs and bioactive compounds (AID 1345084); further: nearly all actives have a fitted effect of over 55% in size
Conditions in all cases: Gynecologic cancer cell panel viability, ATPlite luminescence, 48 h; series mostly up to 57.5 µM
PA-1 = system: PA-1
Outline: (§1)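 Cells, 1,000 per well, plated 16 h, then exposed 48 h at 37 C to compounds. Viability by ATPlite luminescence after 15 min at room temperature.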

SKOV3 = system: SKOV3
Outline: as §1

Tov-21-G = system: Tov-21-G
Outline: as §1

Tov112D = system: Tov112D
Outline: as §1
On the % scale 0 is the no-effect control and ±100 the full control effect.

CC1=C2CC(O)(C(C)(C)O)C(O[C@@H]3O[C@H](CO)[C@@H](O)[C@H](O)[C@H]3O)CC(C)C2CC1=O (some centres not stated)
inactive: Potency (PA-1) | Potency (SKOV3) | Potency (Tov-21-G) | Potency (Tov112D)

CC1=C2CC(=O)C(C)CC/C=C(\C)CC2(O)OC1=O (configuration not stated)
inactive: Potency (PA-1) | Potency (SKOV3) | Potency (Tov-21-G) | Potency (Tov112D)

CC1(C)CC=C(C#Cc2ccccc2)c2cc(/C=C/c3ccc(C(=O)O)cc3)ccc21
inactive: Potency (PA-1) | Potency (SKOV3) | Potency (Tov-21-G) | Potency (Tov112D)

C[C@@H]1O[C@@H](O[C@H]2[C@H](O)[C@@H](O)[C@H](OC[C@H]3O[C@@H](OC(=O)[C@]45CCC(C)(C)C[C@H]4C4=CCC6[C@@]7(C)C[C@@H](O)[C@H](O)[C@@](C)(CO)C7[C@H](O)C[C@@]6(C)[C@]4(C)CC5)[C@H](O)[C@@H](O)[C@@H]3O)O[C@@H]2CO)[C@H](O)[C@H](O)[C@H]1O (some centres not stated)
inactive: activity change, negative = cytotoxicity (PA-1) 2.94% [at 11.6 µM] | activity change, negative = cytotoxicity (SKOV3) -6.07% [at 11.6 µM] | activity change, negative = cytotoxicity (Tov-21-G) -3.2% [at 11.6 µM] | activity change, negative = cytotoxicity (Tov112D) -3.4% [at 11.6 µM]

CC(O)C(=O)/C=C/C=C/C(=O)OC1C=C2COC(=O)C2(O)C2(C)CCCC(C)(C)C12 (configuration not stated)
inactive: Potency (PA-1) | Potency (SKOV3) | Potency (Tov-21-G) | Potency (Tov112D)

COc1cc([C@@H](O[C@@H]2O[C@H](CO)[C@@H](O)[C@H](O)[C@H]2O)[C@@H]2CO[C@H](c3ccc(O)c(OC)c3)[C@H]2CO)ccc1O
inactive: Potency (PA-1) | Potency (SKOV3) | Potency (Tov-21-G) | Potency (Tov112D)

COC(=O)c1c(CC=C(C)C)c(OC2OC(CO)C(O)C(O)C2O)c2ccccc2c1OC1OC(CO)C(O)C(O)C1O (configuration not stated)
inactive: Potency (PA-1) | Potency (SKOV3) | Potency (Tov-21-G) | Potency (Tov112D)

CC(C)(O)/C=C/C(=O)[C@](C)(O)[C@H]1[C@H](O)C[C@@]2(C)[C@@H]3CC=C4[C@@H](C=C(O[C@@H]5O[C@H](CO)[C@@H](O)[C@H](O)[C@H]5O)C(=O)C4(C)C)[C@]3(C)C(=O)C[C@]12C
inactive: Potency (PA-1) | Potency (SKOV3) | Potency (Tov-21-G) | Potency (Tov112D)

C=C(C)[C@@]1(O)C[C@@]2(C)C(=CC1=O)CC[C@@H](O)[C@@H]2C
inactive: Potency (PA-1) | Potency (SKOV3) | Potency (Tov-21-G) | Potency (Tov112D)

CC(=O)OC1C(O)/C(C)=C\C2C(OC(=O)c3ccccc3)C(C)CC2(OC(C)=O)C(OC(C)=O)C(C)/C=C/C(C)(C)C1OC(C)=O (configuration not stated)
inactive: Potency (PA-1) | Potency (SKOV3) | Potency (Tov-21-G) | Potency (Tov112D)

C=C1C(O)C(O)C2(CC3C(C)=CCC4C(C)(C(=O)O)CCCC34C)OC2C1O (configuration not stated)
inactive: Potency (PA-1) | Potency (SKOV3) | Potency (Tov-21-G) | Potency (Tov112D)

COc1cc(Nc2nc3c(s2)CCCC3c2ccccc2)ccc1-n1cnc(C)c1 (configuration not stated)
inactive: activity change, negative = cytotoxicity (PA-1) 7.13% [at 11.6 µM] | activity change, negative = cytotoxicity (SKOV3) 7.37% [at 11.6 µM] | activity change, negative = cytotoxicity (Tov-21-G) 9.24% [at 11.6 µM] | activity change, negative = cytotoxicity (Tov112D) 0.142% [at 11.6 µM]

COC(=O)C1=COC(O[C@@H]2O[C@H](CO)[C@@H](O)[C@H](O)[C@H]2O)[C@@H]2[C@@](C)(O)[C@@H](OC(=O)/C=C/c3ccccc3)C[C@]12O (some centres not stated)
inactive: Potency (PA-1) | Potency (SKOV3) | Potency (Tov-21-G) | Potency (Tov112D)

O=C(c1ccc(Cl)c([N+](=O)[O-])c1)N1CCN(c2ccccc2F)CC1
inactive: Potency (PA-1) | Potency (SKOV3) | Potency (Tov-21-G) | Potency (Tov112D)

CC1(C)CC[C@]2(C(=O)O[C@@H]3O[C@H](CO)[C@@H](O)[C@H](O)[C@H]3O)CC[C@]3(C)C(=CCC4[C@@]5(C)C[C@H](O)[C@H](O[C@@H]6O[C@H](C(=O)O)[C@@H](O)[C@H](O)[C@H]6O)[C@@](C)(CO)C5CC[C@]43C)C2C1 (some centres not stated)
inactive: activity change, negative = cytotoxicity (PA-1) 1.64% [at 6.55 µM] | activity change, negative = cytotoxicity (SKOV3) 14.6% [at 6.55 µM] | activity change, negative = cytotoxicity (Tov-21-G) -2.15% [at 6.55 µM] | activity change, negative = cytotoxicity (Tov112D) 8.5% [at 6.55 µM]

CC(=O)NC(Cc1ccccc1)C(=O)NC(C(=O)O)C(C)C (stereo not drawn) (Ac-Phe-Val-OH; configuration not given here)
inactive: Potency (PA-1) | Potency (SKOV3) | Potency (Tov-21-G) | Potency (Tov112D)

C[C@@]1(C(=O)O)CCC[C@@]2(C)C3=CC[C@H]4C[C@@]3(CC[C@H]12)CC4(O)CO (some centres not stated)
inactive: Potency (PA-1) | Potency (SKOV3) | Potency (Tov-21-G) | Potency (Tov112D)

C[C@@H]1O[C@@H](O[C@@H]2[C@@H](O)[C@H](O[C@@H]3[C@@H](O)[C@@H](O)[C@H](O[C@H]4[C@H](OC(=O)[C@]56CCC(C)(C)C[C@H]5C5=CCC7[C@@]8(C)C[C@H](O)[C@H](O[C@@H]9O[C@H](C(=O)O)[C@@H](O)[C@H](O)[C@H]9O)[C@@](C)(CO)C8[C@H](O)C[C@@]7(C)[C@]5(C)C[C@H]6O)O[C@@H](CO)[C@@H]4O)O[C@H]3C)OC[C@H]2O)[C@H](O)[C@H](O)[C@H]1O (some centres not stated)
inactive: activity change, negative = cytotoxicity (PA-1) 24% [at 6.55 µM] | activity change, negative = cytotoxicity (SKOV3) -4.92% [at 6.55 µM] | activity change, negative = cytotoxicity (Tov-21-G) 2.22% [at 6.55 µM] | activity change, negative = cytotoxicity (Tov112D) 5.57% [at 6.55 µM]
